# Bioassay records as filed in PubChem BioAssay.
# GLP-1R inv ag – acts as inverse agonist at human GLP-1 receptor | HEK293 GLP-1R CRE-luciferase, luminescence, 24 h; GLP-1R form is constitutively active | 410,000 tested, 1.6% active | P43220 | Potency, µM (series often up to 38.3 µM), hits mostly inhibitors | AID 624417; also: nearly all actives have a fitted effect of over 55% in size
#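 Seeding at 200 cells/uL, 12 h culture, 24 hr compound treatment, then luciferase reagent and a luminescence read; cells are HEK293 stably expressing a constitutively active GLP-1R plus cAMP-responsive luciferase.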
# D3 antag – blocks the human D3 dopamine receptor; P35462; D3R cells, DiscoveRx beta-arrestin luminescence, antagonist mode; stronger effect = lower value; max response, negative = inhibition, %; 360,000 tested, 2.5% active; in the data active = max response below about -50%; inconclusive = no clear call, values can overlap the other calls
# Target sequence (P35462 whole entry, looked up): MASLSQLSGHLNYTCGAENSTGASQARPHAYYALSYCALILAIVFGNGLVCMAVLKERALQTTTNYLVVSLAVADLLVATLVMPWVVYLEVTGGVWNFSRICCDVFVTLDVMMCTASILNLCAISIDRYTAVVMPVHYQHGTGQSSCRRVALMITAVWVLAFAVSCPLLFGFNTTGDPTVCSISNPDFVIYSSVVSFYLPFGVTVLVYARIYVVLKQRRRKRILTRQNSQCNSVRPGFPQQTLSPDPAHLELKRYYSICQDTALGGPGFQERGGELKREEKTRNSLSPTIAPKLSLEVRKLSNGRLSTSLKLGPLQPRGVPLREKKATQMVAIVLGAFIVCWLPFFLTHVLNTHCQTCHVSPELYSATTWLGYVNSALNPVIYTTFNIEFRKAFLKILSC
#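 Cells plated overnight at 1500 cells/well, then exposed to library compounds with dopamine controls for 90 minutes at 37 degrees C. DiscoveRx reagent added for 30–60 minutes at room temperature; luminescence read, quantitative HTS format.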
# DRD3 agonist – activates the human D3 dopamine receptor | P35462 | D3R DiscoveRx beta-arrestin cells, luminescence, 90 min | max activation, % | 410,000 tested, 0.58% active; in the data active = max activation above about 30%
#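 Agonist mode: compounds and dopamine controls were applied to plated cells for 90 min at 37 degrees C after an overnight attachment at 1500 cells/well. Luminescent read-out followed 30 - 60 minutes at room temperature with DiscoveRx detection reagent.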
# GLP-1R agonist – agonists of human GLP-1 receptor; P43220; HEK293 GLP-1R CRE-luciferase, luminescence, 4-6 h; cells express a hypersensitive GLP-1R form; Potency, µM (doses to about 45.6 µM), most hits filed as activators; 380,000 tested, 0.007% active; AID 624172
# A number is an active result; n = inactive; u = inconclusive; x = not tested or not shown; [ ] = dose if it differs, or a comment. Most compounds without a hit are left out; they make up all but 4.3% or so of the library. Unless noted, calls follow the shape of the dose curve; as a rule, active = well fitted curve in the direction sought with a large enough effect; inconclusive = small, poorly fitted or top-dose-only effect, or another doubt; inactive = no such curve, though single readings can be large; an effect the other way counts as inactive or inconclusive.
SMILES,GLP-1R inv ag,D3 antag,DRD3 agonist,GLP-1R agonist
COc1ccc(CCC(=O)NCCOc2ccc(C)cc2)cc1,1.8µM,n,n,n
Cc1cccc(-c2noc(CN(C(=O)COc3ccc(C(C)C)cc3)C(C)C)n2)c1,u,x,n,n
O=C(CN(Cc1ccc(Br)cc1)S(=O)(=O)c1ccccc1)NCc1ccccn1,n,n,n,n
CC(=O)c1ccc(N2C(=O)N(Cc3cccc(C(F)(F)F)c3)c3ccccc3S2(=O)=O)cc1,10µM,x,n,n
CCN(C(=O)c1nn(-c2ccc(OC)c(Cl)c2)c(=O)c2c1c1ccccc1n2C)c1cccc(C(F)(F)F)c1,n,x,n,x
Nc1nnc(SCC(=O)OCC(=O)c2ccccc2Br)s1,n,-58.4,n,n
CC(=O)c1ccc2c(c1)N(Cc1ccc3ccccc3c1)C(=O)C(C)S2 (stereo not given),u,-75,n,n
CC1CCN(S(=O)(=O)N2CCCC(C(=O)NCc3ccccc3Cl)C2)CC1 (stereo not given),7.08µM,u,n,n
CCCCNC(=O)c1cccc(S(=O)(=O)N2CC3(C)CC2CC(C)(C)C3)c1 (stereo not given),10µM,n,n,n
COc1ccc(-c2c[n+](CC(=O)c3ccccc3)c3n2CCCCC3)cc1,n,-61,n,n
CC1Cc2ccccc2N1C(=S)NC(=O)c1ccc(Cl)cc1Cl (stereo not given),10µM,n,n,n
CCC(=O)N1CCc2cc(S(=O)(=O)NC(C(=O)NCCc3ccc(Cl)cc3)C(C)C)ccc21 (stereo not given),n,x,n,x
Nc1c(SCCC(=O)O)ccc2c1C(=O)c1ccccc1C2=O,n,-56,n,n
Cc1nn(C)cc1/C=C1\SC(=S)NC1=O,n,-69.9,n,n
CCOc1ccc(-n2cc(-c3ccccc3)c3c(NC4CCCC4)ncnc32)cc1,u,x,n,x
CCOc1ccc(CNC(=O)c2cccc(NC(=O)N3CCSc4ncccc43)c2)cc1,n,x,n,x
COc1ccc(CN2CCC(=O)N([C@H](CO)Cc3ccccc3)CC2)cc1,n,n,n,n
COc1cccc(CNC(=O)c2ccc3c(c2)sc2nc(-c4ccccc4)cn23)c1OC,n,x,n,x
CCCc1ccc(S(=O)(=O)NCC2CCCN2CC)cc1 (stereo not given),n,n,n,n
Cc1cc(NC(=O)CSc2nc(-c3ccco3)cc(C(F)(F)F)n2)n(-c2ccccc2)n1,n,n,n,n
[2H]c1c([2H])c([2H])c2c([nH]c(=S)n2C2CCN(CCCC(=O)c3ccc(F)cc3)CC2)c1[2H],x,x,x,n
Cc1nc2ccc(NC(=O)c3ccccc3)cc2s1,n,n,n,n
O=c1c2ccccc2oc2ccc(C#CC3(O)CCCCC3)cc12,7.1µM,n,n,n
CCCN1C(=O)C(Cc2nc3ccccc3c(=O)n2-c2cccc(C)c2)c2ccccc21 (stereo not given),u,x,n,x
CCOc1cc(C(=O)Nc2ccc(-c3nc4cc(Cl)ccc4o3)cc2)cc(OCC)c1OCC,n,x,n,x
SMILES,GLP-1R inv ag,D3 antag,DRD3 agonist,GLP-1R agonist
CC1CCC(NC(=O)Cn2c3c(c(-c4ccccc4Cl)cc2=O)CCC3)CC1 (stereo not given),u,-76.7,n,n
Cc1c(NC(=O)Nc2ccc(Cl)c(Cl)c2)sc(=S)n1C,n,-73,n,n
CCn1c2ccccc2c2nnc(N3CCN(c4ccc(OC)cc4)CC3)nc21,n,x,n,x
COc1cccc2c1Oc1ncccc1N(C(=O)CCC(=O)NCc1ccc(N(C)C)cc1)C2,n,x,n,x
CCCn1c(=O)c2sccc2n2c(CCCC(=O)NCCOC)nnc12,n,x,n,x
O=[N+]([O-])c1ccc(O)c(/C=N/n2c(CO)nc3ccccc32)c1,n,-54,n,n
CC(C)(C)c1ccc(C(=O)NCCc2csc(-c3ccc(Cl)cc3)n2)cc1,10µM,x,n,x
Cc1cc(C)nc(/N=C(\N)N(Cc2ccccc2)Cc2ccccc2)n1,u,n,n,n
COc1cc(C2=Nc3ccc(Br)cc3C(c3ccccc3)N2CC(=O)NN)cc(OC)c1OC (stereo not given),u,-51,n,n
CCOc1cc(CNCc2ccccc2)ccc1OCc1ccc(Cl)cc1,11µM,n,n,n
COc1ccc(CNC(=O)Cn2c(=O)oc3cc(S(=O)(=O)N4CCCCCC4)ccc32)cc1,n,x,n,x
CCOC(=O)c1c(NC(C)=O)sc2c(OC)cccc12,n,n,n,n
CCC(C(=O)Nc1cc(-c2cn3cccnc3n2)ccc1C)c1ccccc1 (stereo not given),n,x,n,x
Cc1ccc(S(=O)(=O)Nc2nncs2)cc1,n,-59.7,n,n
COc1ccc2cc(CNc3ccc(C)cc3)c(=O)n(CC(=O)Nc3cccc(C(F)(F)F)c3)c2c1,u,x,n,n
